According to PubChem BioAssay (NCI):
The panel holds about 79,000 compounds, 15% with a hit somewhere; the sample as a whole holds those more often. Cut-off read from the data, not from the text of the source: active = growth inhibition above about 70%; inactive = the rest.

Key:
[1] = NCI Yeast Anticancer Drug Screen. Data for the rad50 strain (AID 155);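 note: 0% = growth of vehicle-only cultures of the same strain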; conditions: S. cerevisiae rad50 strain growth inhibition; at 50.0 µM; active compounds read high
Method in brief: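 Readout: growth inhibition relative to vehicle-treated cultures. Compound exposure was carried out in a genetically defined yeast strain deficient in DNA damage repair.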

[2] = NCI Yeast Anticancer Drug Screen. Data for the mec2-1 strain (AID 157); conditions: S. cerevisiae mec2-1 strain, at 50.0 µM, active compounds read high
Method in brief: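 Mutant yeast (mec2-1) grown with compound; growth inhibition relative to vehicle control reported.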

[3] = NCI Yeast Anticancer Drug Screen. Data for the sgs1 mgt1 strain (AID 161);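 note: 0% = growth of cultures given vehicle only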; conditions: S. cerevisiae sgs1 mgt1 strain, at 50.0 µM, active compounds read high
Method in brief: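 Percent growth inhibition was derived by comparing compound-exposed mutant yeast with vehicle-exposed cultures. The strain carries alterations in DNA damage repair.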

[4] = NCI Yeast Anticancer Drug Screen. Data for the cln2 rad14 strain (AID 165);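 note: 0% = growth equal to vehicle treated cultures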; conditions: S. cerevisiae cln2 rad14 strain, at 50.0 µM, active compounds read high
Method in brief: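 Readout is yeast growth inhibition versus vehicle-treated controls, using a strain with cln2 and rad14 alterations exposed to compound.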

[5] = NCI Yeast Anticancer Drug Screen. Data for the bub3 strain (AID 167); conditions: S. cerevisiae bub3 mutant strain, at 50.0 µM, active compounds read high
Method in brief: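 Readout: yeast growth inhibition, expressed relative to vehicle-only wells. The test organism is a mutant strain from a panel with lesions in DNA repair or checkpoint genes.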

[6] = NCI Yeast Anticancer Drug Screen. Data for the mlh1 rad18 strain (AID 175); conditions: S. cerevisiae mlh1 rad18 strain growth inhibition; at 50.0 µM; active compounds read high
Method in brief: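 Genetically defined yeast (DNA repair-deficient) exposed to compounds; growth inhibition determined relative to vehicle.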

Measured: growth inhibition

CC(C)NC1(C#N)CCN(Cc2ccccc2)CC1
inactive: [1] -29.8% | [2] -45.1% | [3] -41.4% | [4] 10.2% | [5] -29.1% | [6] -37.5%

Cc1cc(C)c[n+](-c2nc3c([O-])n(C)c(=O)n(C)c-3n2)c1
inactive: [1] -5.35% | [2] 3.15% | [3] -17.8% | [4] -5.45% | [5] -8.25% | [6] -4.15%

Cc1ccc(C(=O)CCN2CCOCC2)c(C)c1
inactive: [1] 40.1% | [2] 5.55% | [3] 26.6% | [4] -4.65% | [5] 29.1% | [6] 31%

N=c1nnc2ccc(Cl)cc2n1O
inactive: [1] 64.5% | [2] 4.7% | [3] 15.6% | [4] 9.65% | [5] -1.85% | [6] -5.25%

N#CCCCO
inactive: [1] -1.25% | [2] 11.6% | [3] 7.45% | [4] -4.55% | [5] 0.3% | [6] -11.8%

CCCCCCCC/C=C\CCCCCCCC(=O)Cl
inactive: [1] -19% | [2] -33.8% | [3] -14% | [4] -55.9% | [5] -8.85% | [6] -23.1%

CCOC(=O)C(CS(=O)(=O)N(CC)CC)NC(=O)c1ccccc1 (stereo not given)
inactive: [1] -1.4% | [2] -10.6% | [3] 2.9% | [4] -10.8% | [5] 5.15% | [6] -18.6%

[N-]=[N+]=NC1CC(n2cc(Cc3ccccc3)c(N)nc2=O)OC1CO (stereo not given)
inactive: [1] -0.1% | [2] -10.6% | [3] 11.4% | [4] 2.95% | [5] 2.9% | [6] -7.05%

COC(=O)CCC(=O)Nc1cc(Cl)c(Cl)cc1Cl
inactive: [1] -14.1% | [2] 8.15% | [3] 6.55% | [4] 1.15% | [5] 9.3% | [6] -7.4%

CCOC(=O)C(NC(=O)c1ccccc1)(c1ccc(S(=O)(=O)Nc2onc(C)c2C)cc1)C(F)(F)F (stereo not given)
inactive: [1] 7.3% | [2] -8.9% | [3] -18.9% | [4] -12.1% | [5] -10.6% | [6] -4.25%

O=C1CCCC(=S)N1
inactive: [1] 3.1% | [2] 4.2% | [3] 9.35% | [4] 16.8% | [5] 14.3% | [6] 6.1%

COC(=O)n1c(CBr)c(Br)c2ccccc21
inactive: [1] 26.3% | [2] -2.15% | [3] -3.65% | [4] -3.8% | [5] 4.9% | [6] 1.5%

CCC(=O)C(CC)c1ccccc1OC (stereo not given)
inactive: [1] 8.75% | [2] -8.35% | [3] 4.65% | [4] 16.5% | [5] 5.45% | [6] 15%

CCOC(=O)c1[nH]c(CC(=O)O)c(C(=O)O)c1C
inactive: [1] 15.7% | [2] 26.4% | [3] 24.4% | [4] 0.4% | [5] 16.4% | [6] 15.2%

O=[N+]([O-])c1ccc(Cl)cc1N/N=C/c1ccnc2ccccc12
inactive: [1] -53.4% | [2] -56.1% | [3] -28.6% | [4] -15.1% | [5] -17.4% | [6] -54.9%

COc1ccc2c(ccc[n+]2CC(=O)c2ccc(Cl)cc2)c1
inactive: [1] -35.9% | [2] -8.35% | [3] -17.2% | [4] 28.4% | [5] -0.5% | [6] -3.7%

CN(C)c1ccc(/C=N/NC(=O)c2ccccc2NC(=O)C2CC2)cc1
inactive: [1] -11.4% | [2] 1.4% | [3] 27% | [4] -18.8% | [5] 24.8% | [6] 26.6%

CC/C(=N/NS(=O)(=O)c1ccc(C)cc1)c1ccc(O)cc1
inactive: [1] 22.7% | [2] 18.1% | [3] 7.9% | [4] 36.8% | [5] 25.5% | [6] 46.6%

CC(=O)OC1CCC2(C)C(CCC3(C)C2CC=C2C4CC(C)(C)CCC4(C)CCC23C)C1(C)C (stereo not given)
inactive: [1] 5.85% | [2] -1% | [3] -8.8% | [4] -1.6% | [5] 6.05% | [6] -5.3%

CCOC(=O)C(C#N)C1CC2CCC1C2 (stereo not given)
inactive: [1] -30.2% | [2] -57.4% | [3] -22.2% | [4] -4.9% | [5] -27.1% | [6] -56.8%
